These results are taken from PubChem BioAssay AID1851 (National Center for Advancing Translational Sciences (NCATS), 2009).

SMILES strings stand for the structures. Several values for one entry are separate records, joined by “and”; a condition that tells them apart may be missing. Equal values may be shown once. Screen size: about 16,000 compounds; about 4,000 (25%) were called active. Inconclusive results (about 26%) are left out. These entries were drawn from the full list. A number with no mark means an inactive call. Calls come from the whole dose curve; as a rule, active = well fitted curve in the direction sought with a large enough effect; inconclusive = small, poorly fitted or top-dose-only effect, or effect the other way; inactive = no such curve, though single readings can be large or run the other way.
% is set by controls: 0 for no effect and ±100 for the full control effect.

In the assay the target is Cytochrome P450 2C9 (Homo sapiens) (UniProt P11712). Kind of assay: Cytochrome panel assay with activity outcomes. Conditions: recombinant CYP, pro-luciferin dealkylation, luminescence, p450-cyp2c9; series mostly up to 57.1 µM.
Cytochrome P450 2C9 (Homo sapiens), sequence (P11712 whole entry, looked up): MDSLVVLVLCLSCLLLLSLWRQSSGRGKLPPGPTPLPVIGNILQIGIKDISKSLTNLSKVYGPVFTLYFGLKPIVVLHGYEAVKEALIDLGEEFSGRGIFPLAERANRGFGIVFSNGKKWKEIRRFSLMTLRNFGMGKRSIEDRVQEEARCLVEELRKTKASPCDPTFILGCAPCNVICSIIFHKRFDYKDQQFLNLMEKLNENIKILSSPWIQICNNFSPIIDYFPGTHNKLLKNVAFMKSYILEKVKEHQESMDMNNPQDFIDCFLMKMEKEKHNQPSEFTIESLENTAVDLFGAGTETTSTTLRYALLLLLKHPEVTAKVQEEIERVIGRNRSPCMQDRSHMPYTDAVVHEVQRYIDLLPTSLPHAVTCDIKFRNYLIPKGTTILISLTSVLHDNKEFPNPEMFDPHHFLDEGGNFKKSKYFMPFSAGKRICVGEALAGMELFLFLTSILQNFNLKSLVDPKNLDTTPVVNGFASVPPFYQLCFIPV
A word on the AC50: it is the midpoint of the concentration-response curve, whichever way the signal moves. Consider `O=C(Nc1cccnc1)c1ccc(COc2cc(Cl)ccc2Cl)o1`, for which the AC50 is 14.1 µM (active).

`CCc1ccc(NC(=S)N2CCN(c3cccc(C(F)(F)F)c3)CC2)cc1`: the AC50 entry was “inactive”. In the case of `CC(C)CNc1nc(N)[nH]c(=O)c1NC=O`, the activity, negative = inhibition is -6.56% [at 11.4 µM]. In the case of `c1cncc(-c2cc(-n3ccnc3)ncn2)c1`, the activity, negative = inhibition is 12.2% [at 2.29 µM]. On to `Fc1ccc(Nc2ccnc(-c3ccccc3C(F)(F)F)n2)cc1`, for which the activity, negative = inhibition is -26.8% [at 2.29 µM]. For `c1ccc(NN(Cc2cnccn2)c2ccccc2)cc1`, the concentration at half-maximal activity (AC50) is 3.16 µM (active). As to `C=CCn1c(SCC(=O)Nc2c(C)n(C)n(-c3ccccc3)c2=O)nc2sc(C)c(-c3ccccc3)c2c1=O`, the AC50 was 14.1 µM (active).

Take `CCOC(=O)c1[nH]c(C)c(/C(O)=C2\C(=O)C(=O)N(CCN3CCOCC3)C2c2cccs2)c1C` (centres undefined): the AC50 entry is “inactive”. Same read-out and setting: the result for `COc1cc(/C=N/NC(=O)c2cccs2)ccc1OCc1ccccc1` reads 2.24 µM (active).

Turning to `COc1ccc(NC(=O)COC(=O)c2c3c(nc4ccccc24)CCCC3)cc1`, the AC50 was 7.08 µM (active). Take `CS(=O)(=O)Nc1cccc(-c2nc(N3CCOCC3)c3ccccc3n2)c1`: the activity, negative = inhibition was -0.621% [at 2.29 µM]. Take `Cn1cnc([N+](=O)[O-])c1Sc1nc(N)nc2c1ncn2[C@H]1C[C@H](O)[C@@H](CO)O1`: the activity, negative = inhibition was -1.03% [at 11.4 µM]. `CS(=O)(=O)N1CCC2(CCCN(C(=O)Nc3cccc(C#N)c3)C2)CC1`: the AC50 entry is “inactive”. With `Cc1noc(C)c1-c1nc(Nc2ccccc2)c2ccccc2n1`, the activity, negative = inhibition was 2.16% [at 2.29 µM]. With `COC(=O)C1CCC(C)(C(=O)Nc2ccccc2)C1(C)C` (centres undefined), the AC50 is 7.94 µM (active). For the compound `CCc1cc2c(nc1CC)CCN(CC/C(C)=N/O[C@@H](C)c1cn([C@H](CO)Cc3ccccc3)nn1)C2`, the activity, negative = inhibition was 1.31% [at 11.4 µM] and -5.84% [at 11.4 µM]. With `Cn1cccc1C(=O)N1CCC[C@@]2(CCN(Cc3ccc(C#N)cc3)C2)C1`, the AC50 result is “inactive”. For `COC(=O)C/C=C\[C@@H](C)[C@@H](/C=N\OC[C@@H](O)COCc1ccco1)NS(=O)(=O)c1ccc(C)cc1`, the activity, negative = inhibition was -14.9% [at 11.4 µM]. Regarding `Cc1cccc(-c2nsc(SCC(=O)Nc3nccs3)n2)c1`, the AC50 is 1.58 µM (active).

Turning to `CCOc1ccc(-c2nnc3ccc(SCC(=O)NCc4ccco4)nn23)cc1`, the AC50 was 11.2 µM (active). On to `CCn1c(SCc2ccc(C(=O)Nc3nccs3)cc2)nnc1-c1ccc(NC(C)=O)cc1`, for which the half-maximal activity concentration (AC50) was 1.78 µM (active). Take `CS[C@]12C(=O)C[C@]3(C)[C@@H](CC[C@@]3(O)C(=O)CO)[C@@H]1CCC1=CC(=O)CC[C@]12C`: the activity, negative = inhibition is 11.9% [at 11.4 µM]. As for `CCOC(=O)n1ccn(C)c1=S`, the AC50 entry was “inactive”. Same read-out and setting: the result for `CC(C)OP(=O)(OC(C)C)C(NC(=O)c1ccc(Br)cc1)c1ccccc1` (centres undefined) reads 10 µM (active). On the same count and under the same terms, the result for `COc1cc(NC(=S)Nc2ccc(S(=O)(=O)N3CCOCC3)cc2)cc(OC)c1OC` reads 15.8 µM (active). `O=S(=O)(NCc1cc(-c2ccc(Cl)cc2)no1)c1ccc(Cl)cc1`: the AC50 was 3.98 µM (active). Take `NNS(=O)(=O)c1cc(C(=O)O)cc(C(=O)O)c1`: the activity, negative = inhibition was -5.43% [at 11.4 µM].

In the case of `Cc1c(C)c2c(c(C)c1O)CC[C@@](C)(C(=O)O)O2`, the AC50 result is “inactive”. `COCCNC(=O)CSc1nc2ccc(N3CCOCC3)cc2c(=O)n1Cc1ccc(OC)cc1`: the AC50 was 5.62 µM (active). For `O=C(Cn1ccc2ccccc2c1=O)N1CCN(c2cccc(Cl)c2)CC1`, the AC50 result was “inactive”.

With `Cc1cc(N2CCOCC2)ccc1/C=C1\SC(=O)N(C(C)C)C1=O`, the concentration at half-maximal activity (AC50) was 31.6 µM (active). On the same count and under the same terms, the result for `CN(C)CCCO[C@H]1[C@H]([C@H](O)CO)O[C@H]2OC(C)(C)O[C@@H]21` reads “inactive”. As to `CCCCCOC(=O)c1c(N)n(CCOC)c2nc3ccccc3nc12`, the AC50 is 5.01 µM (active).

For the compound `O=c1c2ccccc2nc2n1C(CSCc1cccc(C(F)(F)F)c1)CS2` (centres undefined), the AC50 was 2 µM (active).

For `Cc1noc(C)c1C(=O)N1CCC2(CCCN(c3ccccc3)C2)CC1`, the AC50 entry was “inactive”. Turning to `COc1ccccc1N1CCN(CCn2c(=O)[nH]c3c([nH]c4ccccc43)c2=O)CC1`, the AC50 entry was “inactive”. On to `COc1ncc2nc(CCc3ccccc3)c(=O)n(C)c2n1`, for which the AC50 result was “inactive”.

Take `Cc1ncc([N+](=O)[O-])n1CCO`: the activity, negative = inhibition was -6.17% [at 25.6 µM].

Consider `COCC(=O)N1CCC2(CCCN(Cc3ccccc3OC)C2)CC1`, for which the AC50 entry was “inactive”.

For the compound `Cc1ccc(CNC(=O)COC(=O)c2cnccn2)cc1`, the AC50 entry was “inactive”. As to `O=C(CSc1n[nH]c(-c2ccccc2O)n1)N1CCCc2ccccc21`, the concentration at half-maximal activity (AC50) was 1.12 µM (active). As to `Nc1ncnc2c1ncn2[C@H]1O[C@@H](C(=O)O)[C@@H](O)[C@H]1O`, the activity, negative = inhibition was 20% [at 11.4 µM]. For `O=C(Cc1ccccc1)NC1CCN(S(=O)(=O)c2ccc(C(=O)O)cc2)CC1`, the AC50 entry is “inactive”. Take `CC(=O)[C@@H]1[C@@H]2C(=O)N(C3CCCCC3)C(=O)[C@@H]2C2c3ccccc3C=CN21` (some centres undefined): the AC50 is 15.8 µM (active). Still for that read-out and setting: the result for `Oc1cc(O)c2c(c1)O[C@H](c1ccc(O)c(O)c1)[C@H](O)C2` reads “inactive”; that for `C/C(=N\N=C(c1ccccc1)c1ccccc1)c1cccs1`, 0.708 µM (active); that for `CC(=O)N(CC(=O)O)c1ccccc1C(=O)O`, “inactive”. On to `CC(C)COC[C@H](CN(Cc1ccccc1)c1ccccc1)N1CCCC1`, for which the AC50 entry is “inactive”.

With `CN1CCN(c2nc(-c3cccnc3)nc3ccccc23)CC1`, the activity, negative = inhibition was 16.9% [at 2.29 µM].

Take `Cc1cc(C)c(S(=O)(=O)N2CCN(c3ccc([N+](=O)[O-])c(NCC4CCCO4)c3)CC2)c(C)c1` (centres undefined): the AC50 is 2 µM (active). Regarding `CCOc1ccc(CN(C(=O)c2oc3ccccc3c2C)C2CCS(=O)(=O)C2)cc1` (centres undefined), the AC50 is 8.91 µM (active). In the case of `Cc1c(C=O)c2ccccn2c1C(=O)c1ccncc1`, the AC50 was 7.94 µM (active). `O=C(CSc1nnc(-c2ccco2)n1-c1ccccc1)NCc1ccco1`: the AC50 result is “inactive”.

For the compound `Clc1cccc(Nc2nnc(-c3ccccc3)c3ccccc23)c1`, the AC50 is 3.98 µM (active).

Regarding `CCOC(=O)c1nnn(-c2nonc2N)c1-c1ccc(C)cc1`, the half-maximal activity concentration (AC50) is 11.2 µM (active). Regarding `C=C1CC[C@H](O)C/C1=C/C=C1\CCC[C@]2(C)[C@H]1CC[C@H]2[C@@H](C)/C=C\[C@@H](C)C(C)C`, the AC50 entry was “inactive”. As to `CCNc1ncc2nc(CCc3ccccc3)c(=O)n(C)c2n1`, the AC50 is 12.6 µM (active). Same read-out and setting: the result for `CC(=O)N[C@@H](C(=O)O)C(C)(C)SN=O` reads “inactive”. Turning to `COC(=O)c1ccc(C23CC2(C(NP(=O)(c2ccccc2)c2ccccc2)c2ccccc2)C3)cc1` (centres undefined), the AC50 is 10 µM (active). `CCOc1cc(CNCCc2ccc(S(N)(=O)=O)cc2)cc(Cl)c1OCc1ccccc1`: the half-maximal activity concentration (AC50) was 12.6 µM (active). In the case of `O[C@H](CNc1ccccn1)c1ccccc1`, the activity, negative = inhibition was -4.96% [at 11.4 µM]. Take `COC(=O)c1cc(C#N)c(NCc2ccc(Cl)cc2Cl)nc1C`: the AC50 result was “inactive”. Take `Cn1cccc1C(=O)N1CCC2(CC1)CCN(c1ccc(-c3ccccc3)cc1)CC2`: the AC50 result is “inactive”. For the compound `CC(=O)O[C@@H](C)C[N+](C)(C)C`, the AC50 result is “inactive”. For the compound `COCCNc1ncnc2ccc(-c3cccc(OC)c3)cc12`, the activity, negative = inhibition was 26.2% [at 2.29 µM]. Consider `Cc1noc(C)c1-c1cncnc1NCc1ccccc1`, for which the activity, negative = inhibition was 18.5% [at 2.29 µM]. With `COC(=O)N1CCC2(CC1)CN(c1ccc(-c3ccccc3)cc1)C2`, the AC50 entry was “inactive”. On to `COc1ccc(-n2c(=O)c(-c3ccc(F)cc3)nc3cnc(OC)nc32)cc1`, for which the AC50 entry was “inactive”.

Take `CC(C)(C)C(=O)Nc1nnc(SCC(=O)NCc2cccs2)s1`: the AC50 result is “inactive”. As for `CN(C)c1ccc(NC(=O)c2cccc(N3C(=O)C4C5C=CC(C5)C4C3=O)c2)cc1` (centres undefined), the AC50 entry is “inactive”.

For the compound `O=C(O)C1=CCCNC1`, the AC50 result is “inactive”.

Regarding `COc1ccc(C(=O)NN)cc1COc1ccc(Br)cc1`, the concentration at half-maximal activity (AC50) is 8.91 µM (active). In the case of `CC1=C[N+](=O)c2ccccc2[N+]1=O`, the activity, negative = inhibition is -5.42% [at 11.4 µM]. With `O=C(NCCOC(=O)c1ccc(C(=O)OCCNC(=O)c2cccnc2)s1)c1cccnc1`, the half-maximal activity concentration (AC50) is 3.98 µM (active). With `c1nc(NCCN2CCOCC2)c2cc(-c3ccoc3)ccc2n1`, the activity, negative = inhibition is -2.85% [at 2.29 µM]. `CCCC1c2c(ccc3ccccc23)Oc2ccc3ccccc3c21`: the activity, negative = inhibition was -4.51% [at 11.4 µM]. Take `Cc1nc(N/N=C/c2ccccc2)nc(N(C)c2ccccc2)c1[N+](=O)[O-]`: the AC50 result is “inactive”. In the case of `Cc1cc(Cl)nc2ccc(Cc3ccc4nc(Cl)cc(C)c4c3)cc12`, the activity, negative = inhibition was 0.565% [at 11.4 µM]. As to `CCNC(=O)NC1(C(=O)Nc2ccc3c(c2)OCCO3)CCCCC1`, the AC50 entry is “inactive”. For the compound `COc1ccc(C(=O)/C=C(/C)N(C)C)cc1`, the AC50 entry was “inactive”. Regarding `Cc1c(N2CCCC2)cc2c(c1NC(=O)c1ccccc1Cl)C(C)(C)CC2(C)C`, the activity, negative = inhibition was -14.9% [at 11.4 µM].

As to `COc1ccc(CN2C(=O)CN(C3CCCCCC3)C(=O)C2c2ccc(OC)c(OC)c2)cc1` (centres undefined), the concentration at half-maximal activity (AC50) is 11.2 µM (active). `CC1CCC(C(=O)O)([C@H](Br)C(=O)O)CC1` (some centres undefined): the activity, negative = inhibition is -6.22% [at 11.4 µM]. As to `CCCNC(=O)OC[C@@H]1O[C@H](CCO/N=C(\C)CCN2CCCc3nc(C)c(C)cc32)C=C[C@@H]1Oc1ccc(OC)cc1`, the activity, negative = inhibition is -26.6% [at 11.4 µM]. As for `CCN(C(=O)CSc1nc2cc(C(=O)OC)ccc2c(=O)n1Cc1ccco1)c1cccc(C)c1`, the half-maximal activity concentration (AC50) was 0.2 µM (active). For `CC(=O)NCCNc1ncnc2ccc(-c3c(C)noc3C)cc12`, the activity, negative = inhibition is 27.1% [at 2.29 µM].

As for `Cc1ccc(C(=O)COC(=O)CNC(=O)Cc2ccccc2)cc1[N+](=O)[O-]`, the AC50 was 14.1 µM (active). Turning to `CC(C)(C)NS(=O)(=O)c1ccc(NS(=O)(=O)c2ccc(F)cc2)cc1`, the AC50 was 0.2 µM (active). Still for that read-out and setting: the result for `O=S(=O)(c1ccccc1)N1CCC2(CC1)CN(c1ncccn1)C2` reads “inactive”; that for `O=C(NCCO[N+](=O)[O-])c1cccnc1`, 2 µM (active).

Regarding `CC(=O)c1c(O)c(C)c(-c2ccccc2)n(-c2ccccc2)c1=O`, the half-maximal activity concentration (AC50) was 14.1 µM (active). For the compound `Clc1ccccc1-c1cc(NCCN2CCOCC2)ncn1`, the activity, negative = inhibition was 16.8% [at 2.29 µM]. On to `Cc1nc2c(c(-c3ccccc3)c1C#N)C(=O)c1ccccc1-2`, for which the AC50 is 0.447 µM (active). With `CCOC(=O)CC(=O)CSc1nc(-c2cccnc2)cc(C)c1C#N`, the concentration at half-maximal activity (AC50) was 1.26 µM (active).
